An excerpt weighted towards active compounds, which were near 2.3% of everything screened.
PP5 inh – inhibitors of human protein phosphatase 5 (PP5); P53041; purified PP5c, OMFP substrate fluorescence; inhibition, % at 6.7 µM; actives 0.18% (n = 320,000);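 active = inhibition above the campaign's mean inhibition across all tested compounds plus 3 SD, cut at about 9.5% in these data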;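 note: 0% = DMSO only and 100% = 100 µM cantharidin control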
MsrA act – activates bovine MsrA enzyme. purified bovine MsrA, absorbance read-out. activation, % at 10.6 µM. actives 0.3% (n = 360,000); in the data active = activation above about 7.5%;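 note: 0% = vehicle and 100% = reference activator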
PP1 counter – blocks human PP1-alpha phosphatase, a PP5 counter-screen; P62136; purified PP1alpha, OMFP fluorescence; inhibition, % at 6.7 µM; actives 0.9% (n = 320,000); AID 2235;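 active = inhibition above the mean inhibition of all tested compounds plus 3 SD, computed separately for each screening campaign, cut at about 15% in these data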
Target sequence (P62136 whole entry, looked up): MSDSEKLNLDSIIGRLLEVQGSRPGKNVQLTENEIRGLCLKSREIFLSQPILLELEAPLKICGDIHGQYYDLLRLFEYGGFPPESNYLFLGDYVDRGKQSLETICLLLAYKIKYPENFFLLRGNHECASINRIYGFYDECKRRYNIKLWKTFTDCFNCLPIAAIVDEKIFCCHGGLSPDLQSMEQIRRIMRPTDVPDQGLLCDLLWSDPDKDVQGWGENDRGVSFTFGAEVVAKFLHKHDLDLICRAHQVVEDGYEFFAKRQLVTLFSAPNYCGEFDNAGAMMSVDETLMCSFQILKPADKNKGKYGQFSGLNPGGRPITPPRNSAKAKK
MsrA inh – bovine MsrA inhibition; purified bovine MsrA, absorbance read-out; inhibition, % at 15.5 µM; actives 0.75% (n = 360,000); in the data active = inhibition above about 4.5%;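 note: 0% = vehicle wells with enzyme and 100% = reference inhibitor wells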
ZTA DNA inh – counter-screen for EBNA-1 inhibitors: inhibitors of Epstein-Barr virus ZTA. P03206. ZTA-DNA binding, fluorescence polarization. inhibition, % at 11 µM. actives 0.15% (n = 320,000); in the data active = inhibition above about 33%
EBNA-1 inh – blocks EBNA-1 binding to DNA; EBNA-1 DNA binding, fluorescence polarization; inhibition, % at 14.8 µM; actives 0.34% (n = 300,000); AID 1950; in the data active = inhibition above about 28%
An asterisk follows results filed as active; ! = not confirmed by another sample.

For Brc1cccc(CSc2nnc(-c3ccncc3)o2)c1 the results were PP5 inh 0, MsrA act 0, PP1 counter -1, MsrA inh 0, ZTA DNA inh 3 and EBNA-1 inh 3.
Screening C[C@H](O)[C@@H]1CN2CCc3ccc(-c4ccc5c(c4)OCO5)cc3[C@@H]2C[C@@H]1N(C)C(=O)c1cccc(Cl)c1 returned MsrA inh 3.
Screening Cc1ccc(OCc2ccc(C(=O)NNC(=S)NCC3CCCO3)o2)c([N+](=O)[O-])c1 (stereo unspecified) returned PP5 inh 2, MsrA act -7, PP1 counter -9, MsrA inh 0, ZTA DNA inh -1 and EBNA-1 inh -5.
For CNC(=O)c1cc(C(=O)c2ccc(F)cc2C(F)(F)F)c[nH]1 the results were PP5 inh -1, MsrA act -1, PP1 counter -7, MsrA inh 1, ZTA DNA inh 7 and EBNA-1 inh 9.
Screening O=C1CC(c2ccccc2)CC(O)=C1C=Nc1ccc(Cl)cc1 (stereo unspecified) returned PP5 inh -1, MsrA act -4, PP1 counter -3, MsrA inh 0, ZTA DNA inh 1 and EBNA-1 inh 5.
Screening O=C1NC[C@H](CCCCN2C[C@H](Cc3ccc(O)cc3)N(CCc3ccccc3)C(=O)C2=O)N(CC2CCCCC2)C1=O returned MsrA act 0 and MsrA inh 0.
For COc1cc2c(cc1NC(=O)c1cc(-c3ccncc3)nc3ccccc13)oc1ccccc12 the results were PP5 inh 1, MsrA act -5, PP1 counter 15*, MsrA inh 2, ZTA DNA inh 10 and EBNA-1 inh -15.
For Cc1cccc(NC(=O)CN2C(=O)N/C(=C\c3ccccc3OCc3ccc(C(=O)O)cc3)C2=O)c1 the results were PP5 inh 1, MsrA act -7, PP1 counter 8, MsrA inh 3, ZTA DNA inh -8 and EBNA-1 inh 8.
COC(=O)Cc1cccc2c(=O)c3ccccc3oc12 was read as PP5 inh 1, MsrA act -7, PP1 counter -6, MsrA inh 2, ZTA DNA inh -5 and EBNA-1 inh 1.
Screening S=C(CN1CCCC1=S)NCCc1ccccc1 returned PP5 inh -1, MsrA act -3, PP1 counter -3, MsrA inh -1, ZTA DNA inh 10 and EBNA-1 inh 0.
O=C(CN1C(=O)N/C(=C\c2ccccc2OCc2ccc(C(=O)O)cc2)C1=O)Nc1ccc(F)cc1 was read as PP5 inh -1, MsrA act -8, PP1 counter 0, MsrA inh 4.7*, ZTA DNA inh 12 and EBNA-1 inh -6.
Screening COc1ccc(NC(=O)/C=C/c2c(Cl)nc3ccccn23)cc1 returned PP5 inh 5, MsrA act -4, PP1 counter -6, MsrA inh 2, ZTA DNA inh 5 and EBNA-1 inh 3.
For O=C(O)c1cccnc1SC1CC(=O)N(c2ccc(OC(F)F)cc2)C1=O (stereo unspecified) the results were PP5 inh 4, MsrA act -2, PP1 counter 16*, MsrA inh 0, ZTA DNA inh 7 and EBNA-1 inh 4.
For COc1ccc(/C=N/NC(=S)NC2CCS(=O)(=O)C2)cc1OC (stereo unspecified) the results were PP5 inh 1, MsrA act -6, PP1 counter -4, MsrA inh 6.0*, ZTA DNA inh 5 and EBNA-1 inh -3.
Screening CCCCC1=CC2=C(c3ccco3)C(=O)C(C)(OC(=O)c3ccc(OC)cc3)C(=O)C2=CN1c1ccc(OC)cc1 (stereo unspecified) returned PP5 inh 2, MsrA act -3, PP1 counter 16*, MsrA inh 0, ZTA DNA inh 3 and EBNA-1 inh -1.
For COc1cc(OC)c2c(N)c(C#N)c(C(F)(F)C(F)(F)F)nc2c1 the results were PP5 inh 2, MsrA act -3, PP1 counter -1, MsrA inh 0, ZTA DNA inh 4 and EBNA-1 inh 7.
For CC1(C)Cc2c(c(=S)nc(-c3ccccc3)n2CCN2CCOCC2)CO1 the results were PP5 inh 3, MsrA act -4, PP1 counter -1, MsrA inh 4.6*, ZTA DNA inh 4 and EBNA-1 inh -4.
Cc1ccc(NC(=O)CSc2nc(O)cc(=O)n2C)cc1 was read as PP5 inh 2, MsrA act -3, PP1 counter 6, MsrA inh -1, ZTA DNA inh 0 and EBNA-1 inh 6.
For CN(Cc1ccccc1)C1=CC(=[N+]2CCCCC2)CC(C)(C)C1 the results were PP5 inh -1, MsrA act -18, PP1 counter -1, MsrA inh 4.7*, ZTA DNA inh 16 and EBNA-1 inh -3.
For CN(C)/C=N/c1ncc(C(=O)c2ccc3ccccc3c2)s1 the results were PP5 inh 2, MsrA act -6, PP1 counter -2, MsrA inh 4.6*, ZTA DNA inh 5 and EBNA-1 inh 4.
COc1ccc(CCNC(=O)COC(=O)C2CC2)cc1OC was read as MsrA act -1 and MsrA inh 1.
`CCc1cc(C(=O)N=Nc2c(O)[nH]c3ccc([N+](=O)[O-])cc23)c2ccccc2n1` gave PP5 inh 1, MsrA act -9, PP1 counter 16*, MsrA inh 0, ZTA DNA inh -4 and EBNA-1 inh 8.
COc1ccc(C(=O)CSc2nnc(NC(=O)C3CC(=O)N(c4ccccc4)C3)s2)cc1 (stereo unspecified) was read as PP5 inh 2, MsrA act -2, PP1 counter 17*, MsrA inh -2, ZTA DNA inh -11 and EBNA-1 inh 23.
Screening Cc1noc(C)c1NC(=O)N(C)C[C@H]1OCc2cn(nn2)CCCC(=O)N([C@H](C)CO)C[C@@H]1C returned MsrA inh 1.
`COCCn1c(SCc2nc3scc(-c4ccc(Cl)cc4)c3c(=O)[nH]2)nnc1-c1cccc(C)c1` gave PP5 inh 3, MsrA act -4, PP1 counter 16*, MsrA inh 0, ZTA DNA inh -7 and EBNA-1 inh -4.
Screening O=S(=O)(NC1CCCCC1)c1ccc(Cl)s1 returned PP5 inh 5, MsrA act -12, PP1 counter -6, MsrA inh 2, ZTA DNA inh 6 and EBNA-1 inh -12.
CCOC(=O)C(N)CSC1CC(=O)N(c2ccc(C(=O)OC)cc2)C1=O (stereo unspecified) was read as PP5 inh 1, MsrA act 11*, PP1 counter -3, MsrA inh 0, ZTA DNA inh 5 and EBNA-1 inh -2.
Cc1ccc(S(=O)(=O)Nc2ccc(Br)cc2C(NCC(=O)O)c2ccccc2)cc1 (stereo unspecified) was read as PP5 inh 1, MsrA act -11, PP1 counter 15, MsrA inh 0, ZTA DNA inh 14 and EBNA-1 inh 13.
`N#Cc1c(N2CCN(C(=O)c3ccccc3Cl)CC2)nc(-c2ccccc2)c2c1CCCC2` gave PP5 inh 0, MsrA act -4, PP1 counter -2, MsrA inh 1, ZTA DNA inh 8 and EBNA-1 inh -4.
Screening CC(=O)c1ccc(N2CCN(C(=O)C3CCN(S(=O)(=O)c4cccs4)CC3)CC2)cc1 returned PP5 inh 4, MsrA act -5, PP1 counter 1, MsrA inh 4.6*, ZTA DNA inh -9 and EBNA-1 inh 0.
For CCn1c(=O)c(C(=O)CN2c3ccccc3CC2C)c(N)n(Cc2ccccc2)c1=O (stereo unspecified) the results were PP5 inh 0, MsrA act -10, PP1 counter 16*, MsrA inh 4, ZTA DNA inh -26 and EBNA-1 inh 5.
